The results in this text go back to PubChem BioAssay AID1347155 (National Center for Advancing Translational Sciences (NCATS), 2019).

Each structure is given as a SMILES string. Where “and” joins values, the source holds several entries; their conditions need not be identical. Identical values can stand only once. Records with an inconclusive call do not appear. Where a call stands in place of a potency, no number is given. Calls of active or inactive are those of the source. Calls come from the whole dose curve; as a rule, active = well fitted inhibition curve with a large enough effect; inconclusive = small, poorly fitted or top-dose-only effect; inactive = no such curve, though single readings can be large or run the other way. *1 amine or outer side, *2 acyl side, *3 side chain or, on linkers, in order; H or OH if unused. Where a SMILES comes first, the peptide text is derived from it. Bridges are numbered along the chain shown (N, C = ends). Roman numbers before positions name the chains, in order. [ ]: non-standard residue; d: D form. ξ: configuration not given here. Actinocin(9to1) = Cc1c2oc3c(C)ccc(C(=O)[*:1])c3nc-2c(C(=O)[*:2])c(N)c1=O; aThr = C[C@H](O)[C@H](N)C(=O)O; NMeV = CN[C@H](C(=O)O)C(C)C; ξNMeV = CNC(C(=O)O)C(C)C; ξV = CC(C)C(N)C(=O)O; Sar = CNCC(=O)O

The experiment has as its system Zika virus NS2B-NS3 protease (linked). The experiment in a line: Optimization screen NINDS Rhodamine qHTS for Zika virus inhibitors: Linked NS2B-NS3 protease assay. Conditions: fluorogenic rhodamine substrate; series mostly up to 105 µM. An excerpt:
Avindra Nath, Ph.D., National Institute of Neurological Disorders and Stroke (NINDS), Bethesda, MD
Radhakrishnan Padmanabhan, Ph.D., Georgetown University (GU), Washington D.C.
Zika Virus causes congenital defects, including microcephaly and is associated with Guillain-Barre syndrome, eningoencephalitis and myelitis in infected adult. […] Using a target-based approach, we hope to establish a screening paradigm to uncover novel, cell-active NS2B-NS3 protease (Zika Virus) specific inhibitors from NCATS' collection of small molecules using qHTS.
Four assay panel was created to identify potential Zika Virus inhibitors. Namely, (1) GU unlinked NS2B-NS3 AMC tagged protease qHTS, (2) GU unlinked NS2B-NS3 Rhodamine tagged protease qHTS, (3) NINDS linked NS2B-NS3 AMC tagged protease qHTS, (4) NINDS linked NS2B-NS3 Rhodamine tagged protease qHTS. Active compounds were re-acquired and re-screened to confirm inhibition. Inhibitors were further screened against various confirmatory and counterscreens in dose response format.
Early Translation Branch (ETB)
National Center for Advancing Translational Sciences (NCATS), Rockville, MD
National Institute of Health (NIH), Bethesda, Maryland
For the linked assay, Nath lab (NINDS) provided the purified linked NS2B-NS3 protease which is consists of hydrophilic domain of NS2B linked to the NS3 protease domain by a flexible (-GGGGSGGGG-) linker. Control compound aprotinin is obtained from Thermo Scientific (#78432; Waltham, Massachusetts). Rhodamine110 substrate ([N-Cbz]-Nle-Lys-Arg-Arg-Rhod110-Arg-Arg-Lys-Nle-[N-Cbz]) was purchased from either Genscript or Bachem.
1536-well Protease (Rhodamine110 Substrate) Assay:
Briefly, 3 microL of enzyme (25 nM final concentration), in assay buffer (10 mM Tris-HCl pH 8.0 with 0.01% Tween 20) were dispensed into a 1,536-well solid-bottom black plate (Greiner Bio One, Monroe, NC). Twenty-three nL of compounds (final concentration range 7.28 nM to 114 microM) or control Aprotinin (final concentration range 3.47 nM to 114 microM) were transferred via Wako Pin-tool (Wako Automation, Richmond, VA). Samples were incubated (room temperature, protected from light) for 15 minutes followed by a 1 microL Rhodamine110 substrate addition (1.5 microM final concentration). Plates were then immediately read on a ViewLux High-throughput CCD imager (PerkinElmer, Waltham, MA) equipped with FITC fluorescence optics (480(20) nm excitation, 540(25) nm emission), then incubated (room temperature, protected from light) for 15 minutes (~15% conversion). The change in fluorescence intensity over the 15-minute reaction period was normalized against no-inhibitor and no-enzyme controls and the resulting percent inhibition data were fitted to a 4-parameter Hill equation. Aprotinin was used as intraplate control.
For orientation: qHTS replaces the single test concentration by a dilution series.
Take `NC(=O)C(=O)O`: the Potency entry is “inactive”.
In the case of `CC(C)C[C@H](NC(=O)[C@H](Cc1ccccc1)NC(=O)c1cnccn1)B(O)O`, the Potency entry was “inactive”.
On to `S=c1nc[nH]c2nc[nH]c12`, for which the Potency entry was “inactive”.
The result for `Oc1cc2ccccc2c2ccccc12` reads 63.9 µM (active); that for `CC(C)C[C@@H](NC(=O)[C@H](Cc1ccccc1)NC(=O)c1cnccn1)B(O)O`, “inactive”.
Next, `O=C(O)c1ccc(-n2nc(-c3ccccc3O)nc2-c2ccccc2O)cc1`: 8.79 µM (active); `C[C@H]1O[C@@H](O[C@H]2[C@@H](O)C[C@H](O[C@H]3[C@@H](O)C[C@H](O[C@H]4CC[C@@]5(C)[C@H](CC[C@@H]6[C@@H]5C[C@@H](O)[C@]5(C)[C@@H](C7=CC(=O)OC7)CC[C@]65O)C4)O[C@@H]3C)O[C@@H]2C)C[C@H](O)[C@@H]1O`: “inactive”; `Cc1c2oc3c(C)ccc(C(=O)N[C@@H]4C(=O)NC(C(C)C)C(=O)N5CCC[C@H]5C(=O)N(C)CC(=O)N(C)C(C(C)C)C(=O)O[C@@H]4C)c3nc-2c(C(=O)N[C@@H]2C(=O)NC(C(C)C)C(=O)N3CCC[C@H]3C(=O)N(C)CC(=O)N(C)C(C(C)C)C(=O)O[C@@H]2C)c(N)c1=O` (stereo not given in full) (I: T[ξV]P[Sar][ξNMeV] / II: T[ξV]P[Sar][ξNMeV]; ester I:1-I:C, II:1-II:C; linker I:N-II:N via Actinocin(9to1)): “inactive”.
The result for `CNC(=O)c1cc(Oc2ccc(NC(=O)Nc3ccc(Cl)c(C(F)(F)F)c3)cc2)ccn1` reads 16 µM (active); that for `CCCCOc1ccc(C2C(=O)N(C3CCCCC3)CC(=O)N2C2CCCCC2)cc1` (stereo not given), “inactive”; that for `Cn1cnc([N+](=O)[O-])c1Sc1ncnc2nc[nH]c12`, “inactive”.
Take `CC[C@@H]1O[C@]2(C=C[C@@H]1C)C[C@H]1C[C@H](CC=C(C)[C@@H](O[C@@H]3C[C@H](OC)[C@H](O[C@@H]4C[C@H](OC)[C@H](O)[C@H](C)O4)[C@H](C)O3)[C@@H](C)C=CC=C3CO[C@@H]4[C@@H](O)C(C)=C[C@@H](C(=O)O1)[C@]34O)O2`: the Potency entry was “inactive”.
Turning to `O=C1c2cccc3c2[C@@H](CCC3)CN1[C@@H]1CN2CCC1CC2`, the Potency result is “inactive”.
The result for `C[C@H]1O[C@@H](O[C@H]2[C@@H](O)C[C@H](O[C@H]3[C@@H](O)C[C@H](O[C@H]4CC[C@]5(C)C6C[C@@H](O)[C@]7(C)[C@@H](C8=CC(=O)OC8)CC[C@]7(O)C6CC[C@@H]5C4)O[C@@H]3C)O[C@@H]2C)C[C@H](O)[C@@H]1O` (stereo not given in full) reads “inactive”; that for `Cc1c2oc3c(C)ccc(C(=O)N[C@@H]4C(=O)N[C@H](C(C)C)C(=O)N5CCC[C@H]5C(=O)N(C)CC(=O)N(C)[C@@H](C(C)C)C(=O)O[C@@H]4C)c3nc-2c(C(=O)N[C@@H]2C(=O)N[C@H](C(C)C)C(=O)N3CCC[C@H]3C(=O)N(C)CC(=O)N(C)[C@@H](C(C)C)C(=O)O[C@@H]2C)c(N)c1=O` (I: T[dV]P[Sar][NMeV] / II: T[dV]P[Sar][NMeV]; ester I:1-I:C, II:1-II:C; linker I:N-II:N via Actinocin(9to1)), “inactive”.
Turning to `CC(=O)Nc1ccc([C@H](C)C(=O)Nc2ncc(C(C)C)s2)cc1`, the Potency result is “inactive”.
For the molecule `CCC(CC)(NC(=O)C(C)C)C(=O)N[C@@H](CCCN=C(N)N)C(=O)NC1(C(=O)NC(c2ccc(F)cc2)c2ccc(F)cc2)CCCC1`, the Potency entry was “inactive”.
As for `CC(C)(C)CC(C)(C)c1ccc(OCCOCC[N+](C)(C)Cc2ccccc2)cc1`, the Potency result is “inactive”.
Next, `Nc1nc(=S)c2[nH]cnc2[nH]1`: “inactive”; `CCCCCCCCc1ccc(CCC(N)(CO)CO)cc1`: 55.5 µM (active).
Next, `CC=CCC(C)C(O)C1C(=O)NC(CC)C(=O)N(C)CC(=O)N(C)C(CC(C)C)C(=O)NC(C(C)C)C(=O)N(C)C(CC(C)C)C(=O)NC(C)C(=O)NC(C)C(=O)N(C)C(CC(C)C)C(=O)N(C)C(CC(C)C)C(=O)N(C)C(C(C)C)C(=O)N1C` (stereo not given): “inactive”; `COc1c2occc2cc2ccc(=O)oc12`: “inactive”; `CCc1nc(N)nc(N)c1-c1ccc(Cl)cc1`: “inactive”.
The result for `CO[C@H]1C[C@H](O[C@@H]2/C(C)=C/C[C@@H]3C[C@@H](C[C@]4(CC[C@H](C)[C@@H](C5CCCCC5)O4)O3)OC(=O)[C@@H]3C=C(C)/C(=N/O)[C@H]4OC/C(=C\C=C\[C@@H]2C)[C@]43O)O[C@@H](C)[C@@H]1O` reads “inactive”; that for `COc1c(C)c2c(c(O)c1C/C=C(\C)CCC(=O)OCCN1CCOCC1)C(=O)OC2`, “inactive”; that for `O=c1cc(-c2ccccc2)oc2cc(O)c(O)c(O)c12`, 4.94 µM (active).
As to `OC(c1cc(C(F)(F)F)nc2c(C(F)(F)F)cccc12)C1CCCCN1` (stereo not given), the Potency result was “inactive”.
The result for `Cc1c2oc3c(C)ccc(C(=O)N[C@@H]4C(=O)N[C@@H](C(C)C)C(=O)N5CCC[C@@H]5C(=O)N(C)CC(=O)N(C)[C@@H](C(C)C)C(=O)O[C@H]4C)c3nc-2c(C(=O)N[C@@H]2C(=O)N[C@@H](C(C)C)C(=O)N3CCC[C@@H]3C(=O)N(C)CC(=O)N(C)[C@@H](C(C)C)C(=O)O[C@H]2C)c(N)c1=O` (I: [aThr]V[dP][Sar][NMeV] / II: [aThr]V[dP][Sar][NMeV]; ester I:1-I:C, II:1-II:C; linker I:N-II:N via Actinocin(9to1)) reads “inactive”; that for `O[C@@H](c1cc(C(F)(F)F)nc2c(C(F)(F)F)cccc12)[C@H]1CCCCN1`, “inactive”; that for `CCOc1ccc(C2C(=O)N(C3CCCCC3)CC(=O)N2Cc2ccc(F)cc2)cc1OC` (stereo not given), “inactive”.
As for `CC1OC(OC2C(O)CC(OC3C(O)CC(OC4CCC5(C)C(CCC6C5CC(O)C5(C)C(C7=CC(=O)OC7)CCC65O)C4)OC3C)OC2C)CC(O)C1O` (stereo not given), the Potency result was “inactive”.
As for `O=C1c2c(O)ccc([N+](=O)[O-])c2C(=O)c2c([N+](=O)[O-])ccc(O)c21`, the Potency is 12.7 µM (active) and 6.39 µM (active).
The result for `Cc1ccccc1CNc1ncnc2c1ncn2C1OC(CO)C(O)C1O` (stereo not given) reads “inactive”; that for `CCOc1ccc(C2C(=O)N(C3CCCCCC3)CC(=O)N2CCc2ccc(Cl)cc2)cc1OC` (stereo not given), “inactive”; that for `CC1O[C@@H](O[C@@H]2C(O)C[C@H](O[C@@H]3C(O)C[C@@H](OC4CC[C@@]5(C)C6CC(O)[C@@]7(C)C(C8=CC(=O)OC8)CC[C@@]7(O)C6CC[C@@H]5C4)OC3C)OC2C)CC(O)[C@H]1O` (stereo not given in full), “inactive”.
`C[S+](CC[C@H](N)C(=O)O)C[C@H]1O[C@@H](n2cnc3c(N)ncnc32)[C@H](O)[C@H]1O` (stereo not given in full): the Potency result is “inactive”.
The result for `O=C(Nc1ccc([N+](=O)[O-])cc1Cl)c1cc(Cl)ccc1O` reads 9.87 µM (active); that for `C[C@H]1O[C@@H](O[C@H]2CC[C@@]3(C)[C@H](CC[C@@H]4[C@@H]3C[C@@H](O)[C@]3(C)[C@@H](C5=CC(=O)OC5)CC[C@]43O)C2)C[C@H](O)[C@@H]1O[C@H]1C[C@H](O)[C@H](O[C@H]2C[C@H](O)[C@H](O[C@@H]3O[C@H](CO)[C@@H](O)[C@H](O)[C@H]3O)[C@@H](C)O2)[C@@H](C)O1`, “inactive”; that for `N[C@H](C(=O)O)c1ccc(O)cc1`, “inactive”.
Next, `CC[C@@H](C)[C@H]1O[C@]2(CC[C@H]1C)C[C@@H]1C[C@@H](CC=C(C)[C@@H](O[C@H]3C[C@H](OC)[C@@H](O[C@H]4C[C@H](OC)[C@@H](O)[C@H](C)O4)[C@H](C)O3)[C@@H](C)C=CC=C3CO[C@@H]4[C@H](O)C(C)=C[C@@H](C(=O)O1)[C@]34O)O2`: 39.3 µM (active).
